In experiment [1] the target is Nuclear receptor coactivator 3 (Homo sapiens) (UniProt Q9Y6Q9). Description: SRC3 coactivator transcriptional activity inhibitors, confirmation, cell-based, luminescence, quadruplicate (AID 588792).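 Also: 0% = DMSO treated cells and 100% = gossypol at 36 µM.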 The following applies: HEK293 GAL4-SRC3 luciferase reporter, at 3.6 µM, stronger effect = higher value.
Experiment [2] concerns transactivating tegument protein VP16 (Human herpesvirus 1), Gal4-VP16 luciferase reporter. In words: VP16 transactivation inhibitors, counter-screen for SRC3 inhibitor project, cell-based, luminescence, high throughput (AID 588794; in the data active = inhibition above about 30%). The following applies: mammalian cells, VP16-driven luciferase reporter luminescence; at 3.6 µM; stronger effect = higher value. (In general: A counterscreen serves to expose hits that act by an unwanted route or on another target.)

Experiment [3] addresses Nuclear receptor coactivator 1 (Homo sapiens) (UniProt Q15788). Description: SRC1 coactivator transcriptional activity inhibitors, confirmation, cell-based, luminescence, quadruplicate (AID 588820;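 active = mean inhibition above 46.68%, the untreated control wells mean plus 3 SD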;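 also: 0% = DMSO wells and 100% = gossypol 36 µM treated wells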). The following applies: HEK293 GAL4-SRC1 luciferase reporter, at 3.6 µM, stronger effect = higher value. In general terms: In a reporter assay the amount or activity of a reporter protein is the signal.

The nature of experiment [4]: VP16 transactivation inhibitors, counter-screen for SRC1 inhibitor project, cell-based, luminescence, high throughput (AID 588824; in the data active = inhibition above about 25%). The following applies: cell-based VP16 transactivation luciferase luminescence; at 3.6 µM; stronger effect = higher value.

The source made the active and inactive calls.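 The calls were made as follows, unless noted: active = mean inhibition over 43.08%, the solvent-only control mean plus 3 SD; inactive = the rest.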

Nuclear receptor coactivator 1 (Homo sapiens), sequence (Q15788 whole entry, looked up, the tested form may be a part): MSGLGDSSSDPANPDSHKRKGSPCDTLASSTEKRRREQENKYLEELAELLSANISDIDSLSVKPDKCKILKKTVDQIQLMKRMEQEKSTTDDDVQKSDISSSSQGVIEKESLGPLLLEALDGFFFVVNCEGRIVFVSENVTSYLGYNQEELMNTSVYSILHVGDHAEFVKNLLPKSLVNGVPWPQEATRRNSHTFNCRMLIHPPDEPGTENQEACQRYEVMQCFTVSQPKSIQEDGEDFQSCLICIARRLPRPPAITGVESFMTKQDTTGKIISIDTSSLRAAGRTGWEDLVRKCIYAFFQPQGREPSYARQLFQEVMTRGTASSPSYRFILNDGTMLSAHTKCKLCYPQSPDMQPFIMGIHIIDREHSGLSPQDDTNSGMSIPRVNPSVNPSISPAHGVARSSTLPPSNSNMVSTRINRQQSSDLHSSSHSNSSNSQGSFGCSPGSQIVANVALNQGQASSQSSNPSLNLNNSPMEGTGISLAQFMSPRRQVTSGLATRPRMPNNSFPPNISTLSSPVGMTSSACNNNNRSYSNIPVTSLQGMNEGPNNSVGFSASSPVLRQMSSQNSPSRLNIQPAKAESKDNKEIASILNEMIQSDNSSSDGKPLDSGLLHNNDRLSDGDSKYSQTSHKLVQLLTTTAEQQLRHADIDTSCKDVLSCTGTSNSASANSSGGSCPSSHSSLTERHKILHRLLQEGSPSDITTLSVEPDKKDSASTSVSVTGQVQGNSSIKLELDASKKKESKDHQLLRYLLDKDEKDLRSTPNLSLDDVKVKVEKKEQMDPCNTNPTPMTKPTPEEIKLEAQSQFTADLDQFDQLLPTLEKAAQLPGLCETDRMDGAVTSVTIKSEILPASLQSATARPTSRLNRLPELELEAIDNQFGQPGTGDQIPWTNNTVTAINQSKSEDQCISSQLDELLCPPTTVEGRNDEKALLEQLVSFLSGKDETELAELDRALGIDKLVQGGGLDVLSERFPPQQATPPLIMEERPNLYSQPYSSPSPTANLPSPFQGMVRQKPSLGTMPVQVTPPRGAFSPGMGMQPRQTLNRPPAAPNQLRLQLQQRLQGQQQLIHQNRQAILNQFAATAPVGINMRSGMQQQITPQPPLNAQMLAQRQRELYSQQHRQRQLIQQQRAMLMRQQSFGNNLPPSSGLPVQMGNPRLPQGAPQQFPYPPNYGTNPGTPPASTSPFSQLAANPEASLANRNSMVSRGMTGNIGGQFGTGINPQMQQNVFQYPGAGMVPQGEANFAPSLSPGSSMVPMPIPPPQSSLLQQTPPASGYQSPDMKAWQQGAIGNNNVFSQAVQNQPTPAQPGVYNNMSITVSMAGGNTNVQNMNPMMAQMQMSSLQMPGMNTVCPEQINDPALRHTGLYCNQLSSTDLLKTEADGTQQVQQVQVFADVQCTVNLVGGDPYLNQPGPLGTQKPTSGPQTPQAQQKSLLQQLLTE
Nuclear receptor coactivator 3 (Homo sapiens), sequence (Q9Y6Q9 whole entry, looked up, the tested form may be a part): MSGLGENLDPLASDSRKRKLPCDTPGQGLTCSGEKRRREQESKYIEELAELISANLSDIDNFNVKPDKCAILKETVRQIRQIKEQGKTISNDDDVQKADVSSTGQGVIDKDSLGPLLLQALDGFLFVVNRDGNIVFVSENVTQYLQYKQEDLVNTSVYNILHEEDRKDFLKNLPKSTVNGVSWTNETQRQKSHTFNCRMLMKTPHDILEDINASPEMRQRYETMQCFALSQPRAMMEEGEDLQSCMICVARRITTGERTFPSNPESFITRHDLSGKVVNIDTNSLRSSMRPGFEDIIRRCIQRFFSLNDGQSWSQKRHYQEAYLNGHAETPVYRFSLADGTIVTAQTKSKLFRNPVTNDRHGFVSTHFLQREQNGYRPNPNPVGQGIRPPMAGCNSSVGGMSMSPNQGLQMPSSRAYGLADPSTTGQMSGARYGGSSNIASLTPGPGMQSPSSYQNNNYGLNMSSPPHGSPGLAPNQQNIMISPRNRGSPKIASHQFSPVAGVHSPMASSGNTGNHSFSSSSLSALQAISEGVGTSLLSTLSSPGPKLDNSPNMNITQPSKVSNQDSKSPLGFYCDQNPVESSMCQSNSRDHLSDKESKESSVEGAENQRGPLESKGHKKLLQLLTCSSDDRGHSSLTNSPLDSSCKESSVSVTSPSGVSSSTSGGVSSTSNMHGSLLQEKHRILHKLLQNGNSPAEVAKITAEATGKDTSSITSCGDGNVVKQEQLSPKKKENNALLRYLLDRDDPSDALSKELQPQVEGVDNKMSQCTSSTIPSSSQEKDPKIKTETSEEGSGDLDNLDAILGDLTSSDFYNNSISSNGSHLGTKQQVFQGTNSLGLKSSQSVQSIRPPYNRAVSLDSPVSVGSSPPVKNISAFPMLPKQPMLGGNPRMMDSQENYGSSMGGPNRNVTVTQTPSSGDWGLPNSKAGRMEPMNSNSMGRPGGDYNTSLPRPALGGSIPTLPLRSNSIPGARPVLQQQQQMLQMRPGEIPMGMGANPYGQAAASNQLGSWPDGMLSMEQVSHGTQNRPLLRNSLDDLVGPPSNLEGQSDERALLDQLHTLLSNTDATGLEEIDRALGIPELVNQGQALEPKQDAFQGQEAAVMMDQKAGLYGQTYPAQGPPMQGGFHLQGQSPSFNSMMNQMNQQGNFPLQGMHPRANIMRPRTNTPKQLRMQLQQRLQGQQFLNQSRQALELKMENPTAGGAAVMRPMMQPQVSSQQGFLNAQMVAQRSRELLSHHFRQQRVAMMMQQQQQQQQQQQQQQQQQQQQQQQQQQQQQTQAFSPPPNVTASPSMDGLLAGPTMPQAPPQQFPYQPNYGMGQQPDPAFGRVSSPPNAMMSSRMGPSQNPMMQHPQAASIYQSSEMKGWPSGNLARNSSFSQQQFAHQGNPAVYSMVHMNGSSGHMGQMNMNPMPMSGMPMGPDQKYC

In the case of `CC(C)c1nc(NCCO)c(C#N)c2c1CCCC2`, the inhibition (in general, the relative decrease from the control value, in per cent) in experiment [1] is 40% (inactive); in experiment [2], 30% (active); in experiment [3] it was 22.1% (inactive); in experiment [4], 35.1% (active).
For `O=C(/C=C/c1ccc(OCCCF)cc1)Nc1ccnc(-c2cccnc2)n1`, in that order: 17.1% (inactive), 11.1% (inactive), -25.6% (inactive) and 15.8% (inactive).
For `COc1ccc(-c2csc3ncnc(NCCCO)c23)cc1`, the inhibition is 66.3% (active) in experiment [1], 46.3% (active) in experiment [2], 50.2% (active) in experiment [3] and 49.8% (active) in experiment [4].
Consider `O=c1[nH]c(=O)n([C@H]2C[C@H](O)[C@@H](CO)O2)cc1F`, for which the inhibition was 60.6% (active) in experiment [1], 31% (active) in experiment [2], 46% (inactive) in experiment [3] and 35.4% (active) in experiment [4].
In the case of `CCCCC(=O)NC(c1cccs1)c1cc(Cl)c2cccnc2c1O` (stereo not given), the inhibition is 44.5% (active) in experiment [1], 40.6% (active) in experiment [2], 27.5% (inactive) in experiment [3] and 49.9% (active) in experiment [4].
Turning to `Cc1sc2ncnc(N3CCC(C(=O)Nc4ccccc4C(C)(C)C)CC3)c2c1C`, the inhibition in experiment [1] is 35.8% (inactive); in experiment [2], 27.6% (inactive); in experiment [3], 41.9% (inactive); in experiment [4], 29.7% (active).
For `Oc1ccc(C=NNc2ccccn2)c(O)c1`, the inhibition in experiment [1] is 76% (active); in experiment [2], -12.1% (inactive); in experiment [3] it was 14.7% (inactive); in experiment [4] it was -1.88% (inactive).
For `O=C(N/N=C/c1cc(O)ccc1Br)c1cccnc1`, in that order: 17.6% (inactive), 37.5% (active), 19.8% (inactive) and 39.3% (active).
For the molecule `CCOC(=O)C(=Cc1cc(=O)c(OC)co1)C(=O)OCC`, the inhibition is 48.6% (active) in experiment [1], 52.1% (active) in experiment [2], -0.65% (inactive) in experiment [3] and 53.4% (active) in experiment [4].
As to `CC(C)n1cc(/C=C/c2cc[n+](C)cc2)c2ccccc21`, the inhibition is 14% (inactive) in experiment [1], 21% (inactive) in experiment [2], 16.8% (inactive) in experiment [3] and 30.3% (active) in experiment [4].
